Source: PubChem
In the library only some 3.8% were active in any assay of this set; here they are far more common.
MBNL1-CUG inh = qHTS Assay for Inhibitors of MBNL1-poly(CUG) RNA binding. Muscleblind-like protein 1 (Homo sapiens), Q9NR56. TR-FRET MBNL1-His/biotin-(CUG)12 binding, 665/545 ratio. Potency, µM (highest dose often 57.5 µM), for inactives: at the top dose activity change, negative = inhibition, most hits filed as inhibitors. hit rate 0.036% among 280,000. AID 2675, 2010; active = well fitted inhibition curve with a large enough effect in the signal ratio, with a control signal flat, not every such curve was filed as active; inconclusive = small, poorly fitted or top-dose-only effect, or effect the other way, or a change in a side signal; inactive = no such curve, though single readings can be large or run the other way; the % refers to the signal ratio; note: potency is the fitted concentration of half-maximal effect; % is set by controls: 0 for no effect and ±100 for the full control effect
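Ratiometric TR-FRET (665 over 545 nm, excitation 340 nm) tracks disruption of MBNL1-His/biotin-(CUG)12 complex after 60 min at room temperature, with compounds at 92 nM to 58 uM final.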
PLK1 PBD inh = qHTS for Inhibitors of PLK1-PDB (polo-like kinase 1 - polo-box domain): Primary Screen; Serine/threonine-protein kinase PLK1 (Homo sapiens), P53350; Plk1 PBD binding of FITC phosphopeptide, fluorescence polarization; Potency, µM, inactives show max response, negative = inhibition, actives largely listed as inhibitors; hit rate 2.8% among 360,000; AID 720504, 2013; note: potency is the fitted concentration of half-maximal effect; series mostly up to about 57 µM; % is set by controls: 0 for no effect and ±100 for the full control effect; nearly all actives have a fitted effect of over 65% in size
Target sequence (P53350 whole entry, looked up, the tested form may be a part): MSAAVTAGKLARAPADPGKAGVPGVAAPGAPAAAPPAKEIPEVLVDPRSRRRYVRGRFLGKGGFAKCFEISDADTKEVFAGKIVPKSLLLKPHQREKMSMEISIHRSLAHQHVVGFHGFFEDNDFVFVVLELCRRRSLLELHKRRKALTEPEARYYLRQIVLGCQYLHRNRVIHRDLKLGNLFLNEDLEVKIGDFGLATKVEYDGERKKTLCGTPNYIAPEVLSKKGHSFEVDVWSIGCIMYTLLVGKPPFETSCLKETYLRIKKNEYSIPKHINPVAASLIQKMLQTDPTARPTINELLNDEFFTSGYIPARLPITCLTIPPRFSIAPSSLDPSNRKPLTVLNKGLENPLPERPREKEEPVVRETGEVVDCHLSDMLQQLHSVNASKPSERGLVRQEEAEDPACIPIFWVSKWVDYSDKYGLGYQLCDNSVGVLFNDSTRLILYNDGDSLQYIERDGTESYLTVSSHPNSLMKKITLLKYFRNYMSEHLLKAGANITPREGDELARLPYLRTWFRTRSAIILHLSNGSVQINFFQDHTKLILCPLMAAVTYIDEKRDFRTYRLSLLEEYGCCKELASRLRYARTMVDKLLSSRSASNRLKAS
CBFb RUNX1 block = qHTS Assay for Compounds Blocking the Interaction Between CBF-beta and RUNX1 for the Treatment of Acute Myeloid Leukemia; AlphaScreen CBFb-His/RUNX1-biotin binding, biochemical; 230,000 tested, under 10 active; Potency, µM (doses to about 59.8 µM), without a hit: top-dose activity, negative = inhibition, actives largely listed as inhibitors; note: % of control where 0% means no effect
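Bead-based AlphaScreen assay; binding partners His-tagged CBF-beta and biotinylated RUNX1 at 30 nM each. Compound exposure 15 min after a 20-min protein preincubation; bead step 90 min; all steps at room temperature.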
VDR inh = Inhibitors of the vitamin D receptor (VDR): qHTS. Vitamin D3 receptor (Homo sapiens), P11473. VDR-SRC2-3 peptide fluorescence polarization, 2 h. Potency, µM, for inactives: max response, negative = inhibition, hits mostly inhibitors. hit rate 0.93% among 400,000. AID 504847, 2011; note: potency is the fitted concentration of half-maximal effect; % is set by controls: 0 for no effect and ±100 for the full control effect
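Measured by FP: displacement of SRC2-3 coactivator peptide from VDR by library compounds, following a two-hour ambient incubation.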
hERG WT inh = qHTS for Inhibitors of KCHN2 3.1: Wildtype qHTS; AID 720551, 2013; Voltage-gated inwardly rectifying potassium channel KCNH2 (Homo sapiens), Q12809; U2OS, BacMam KCNH2, thallium flux FluxOr; stronger effect = lower value; activity change, % at 1.84 µM; hit rate 0.37% among 340,000;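 active = maximum activity change below -70%; inconclusive = maximum activity change between -70% and -50%; inactive = maximum activity change above -50%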; note: % is set by controls: 0 for no effect and ±100 for the full control effect
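U2OS cells were transduced with wild-type KCNH2 virus (2.03 x 10^8 / mL) for 4 h at room temperature, then cultured overnight at 37 C. Thallium flux was read with FluxOr dye. Rate constants were normalized to DMSO controls.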
KCNH2 3.1 inh = qHTS for Inhibitors of KCHN2 3.1: Mutant qHTS; hit rate 0.95% among 340,000; AID 720553, 2013; U2OS KCNH2 3.1, thallium flux FluxOr; stronger effect = lower value; activity change, % (tested at about 1.8 µM); Potassium voltage-gated channel subfamily H member 2, brain isoform KCNH2 3.1 (human);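 active = maximum activity change below -70%; inconclusive = maximum activity change from -70% to -50%; inactive = maximum activity change above -50%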;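 note: thallium influx rate constant from kinetic fluorescence after stimulation buffer; % is set by controls: 0 for no effect and ±100 for the full control effect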
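Steps: virus added to U2OS suspension (4 h, RT, dark); medium with 10% FBS added, cells plated, 37 C overnight; FluxOr/Red40 loading buffer 45 min RT; stimulation buffer, 2 min kinetic read; rate constant normalized.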
* marks the source's active call; other numbers are inactive results; ? = inconclusive; nt = no result given. Unless noted, calls come from the whole dose curve; as a rule, active = well fitted curve in the direction sought with a large enough effect; inconclusive = small, poorly fitted or top-dose-only effect, or another doubt; inactive = no such curve, though single readings can be large; an effect the other way counts as inactive or inconclusive.

SMILES	MBNL1-CUG inh	PLK1 PBD inh	CBFb RUNX1 block	VDR inh	hERG WT inh	KCNH2 3.1 inh
Cc1cccc(-n2c(=O)c3c(c4cc(C)ccc4n3C)n(CC(=O)NCCC3=CCCCC3)c2=O)c1	nt	nt	nt	4%	nt	nt
COc1ccc(/C=N/N(Cc2ccccc2)c2ccccc2)cc1O	1%	17µM*	-25%	?	0	8
CCCCNC(=O)NS(=O)(=O)c1ccc(CO)cc1	nt	nt	4%	10%	nt	nt
CCCCCOC(=O)CSc1nc2c(c(=O)[nH]c(=O)n2C)n1CCc1ccccc1	0%	21µM*	6%	?	8	-10
Cc1ccc(NC(=O)CN2C(=O)COc3ccc(S(=O)(=O)N4CCCCCC4)cc32)c(C)c1	nt	nt	nt	-16%	nt	nt
C[C@H](NC(=O)CNC(=O)[C@@H](NC(=O)[C@H](Cc1ccccc1)NC(=O)CNC(=O)CNC[C@@H](N)Cc1ccccc1)[C@@H](C)O)C(=O)N[C@@H](CCCN=C(N)N)C(=O)N[C@@H](CCCCN)C(=O)N[C@@H](CO)C(=O)N[C@@H](C)C(=O)N[C@@H](CCCN=C(N)N)C(=O)N[C@@H](CCCCN)C(N)=O	nt	nt	14%	-4%	nt	nt
COc1cccc(CNC(=O)C2CCN(S(=O)(=O)c3c(C)nn(C)c3C)CC2)c1	-2%	27µM*	2%	-18%	-1	0
CC(Sc1cccc[n+]1[O-])C(=O)NC1CCCCC1C (stereo unspecified)	nt	24µM*	nt	-17%	-5	0
Cn1ccc2c(OCC(=O)Nc3cc(C(F)(F)F)ccc3Cl)cccc2c1=O	nt	nt	nt	-8%	nt	nt
O=C(NN1C(=O)/C(=C/C=C/c2ccccc2)SC1=S)c1ccncc1	19%	?	-11%	?	-4	-30
COc1cccc([C@@H]2Oc3ccc(OC)cc3C[C@H]2OC(=O)NS(=O)(=O)c2ccc(C)cc2)c1	nt	nt	?	3%	nt	nt
COc1ccc(S(=O)(=O)N2CCN(CC(=O)Nc3cc(Cl)ccc3Cl)CC2)cc1	nt	8%	nt	-8%	1	-85*
COc1ccccc1NC(=O)Cn1cc(C(=O)c2ccncc2)c(=O)c2cc(C)ccc21	nt	nt	nt	6%	nt	nt
Cc1ccc(Nc2nc3nonc3nc2Nc2cccc(C(F)(F)F)c2)cc1Cl	nt	nt	nt	-8%	nt	nt
COc1cccc(NC(=O)C2CCN(S(=O)(=O)c3ccc4c(c3)NC(=O)CO4)CC2)c1	0%	21µM*	nt	?	8	26
O=c1oc2ccc(Cl)cc2cc1-c1nc(-c2cccs2)no1	nt	nt	nt	4%	nt	nt
CCN(CC)c1ccc(-c2c(C#N)c(N)nc(OC)c2C#N)cc1	?	1%	19%	-3%	-9	-70*
COC(=O)C1=C(O)/C(=C\c2ccc(OCC(=O)Nc3ccccc3OC)cc2)N=C1C	0%	21µM*	nt	?	10	-1
O=C(O)c1ccc(S(=O)(=O)c2ccc3c(c2)C(=O)N(NC(=O)c2ccc(O)cc2)C3=O)cc1	21%	-24%	7%	-2%	-6	-11
C[C@@H]1CCC2[C@](C)(CO)[C@@H](O)CC[C@]2(C)[C@@]12CCC(CO)(CCO)O2 (stereo partly specified)	-6%	27µM*	nt	2%	-1	10
Cc1c(Cl)cccc1N1CCn2c1nc1c2c(=O)n(CC(=O)O)c(=O)n1C	nt	nt	nt	-10%	nt	nt
CC(=O)Nc1cccc(/C(C)=N\NC(=O)c2ccc(Cn3nc([N+](=O)[O-])c(Cl)c3C)o2)c1	16%	21µM*	-27%	?	4	-2
C[C@H](NC(=O)OC(C)(C)C)c1nnc(SCc2c(F)cccc2Cl)o1	nt	nt	nt	89µM*	nt	nt
COc1ccc(-n2cccc2C=O)cc1	nt	-8%	-1%	-15%	34	0
COc1ccc(N2C(=O)CC(Sc3nnc(-c4ccccc4F)n3C)C2=O)cc1 (stereo unspecified)	-4%	24µM*	-5%	-18%	-5	-37
SMILES	MBNL1-CUG inh	PLK1 PBD inh	CBFb RUNX1 block	VDR inh	hERG WT inh	KCNH2 3.1 inh
CCc1ccc(CNC(=O)c2ccc3c(c2)nc2n3CCOC2)cc1	nt	nt	nt	15%	nt	nt
CCOc1ccc(NC(=O)NCc2cccnc2)cc1	-29%	27µM*	9%	-13%	-4	?
COc1ccc(N/C=C\C(=O)c2ccc3c(c2)OCO3)cc1	12%	-6%	0%	-6%	6	-36
O=C(/C=C/c1ccccc1)NC(=S)Nc1ccc(CN2CCOCC2)cc1	-7%	-9%	18%	-20%	0	-85*
OCC1(CCOc2ccccc2)CCN(Cc2ccc3c(c2)OCCO3)CC1	2%	2%	-1%	-15%	5	-48
O=C(c1ccc(Br)cc1)N1CCN(Cc2ccccc2)CC1	-3%	-4%	nt	1%	28	-2
CCN(CC)S(=O)(=O)c1ccc(Cl)c(NC(=O)c2ccccc2C)c1	1%	21µM*	3%	-19%	4	-3
CCN(CC(=O)Nc1ccc(OC)cc1)C(=O)CCS(=O)(=O)c1ccc(C)cc1	1%	-9%	nt	8%	-8	-13
CS(=O)(=O)c1nsc2nc(=O)c(/C=C3\C=Nc4ccccc43)c(N)n12	10%	-21%	-5%	-1%	-20	6
CCOc1cc(/C=C(\C#N)C(=O)Nc2cccc(C(=O)O)c2)cc(Br)c1OC(=O)c1ccc(OC)cc1	2%	9.5µM*	nt	25µM*	-1	-112*
O=C(/C=C/c1cccc([N+](=O)[O-])c1)c1ccccc1	nt	nt	7%	20µM*	nt	nt
COc1ccc(-n2ncc(C(=O)N3CCN(Cc4ccccc4)CC3)c2C2CCN(C(=O)OC(C)(C)C)CC2)cc1	nt	nt	nt	10%	nt	nt
O=C(/C=C/c1ccccc1)N/C(=C/c1ccccc1)C(=O)Nc1ccc(C(=O)O)cc1	?	27µM*	7%	?	-24	7
